Measured values taken from PubChem BioAssay AID602156 (GNF / Scripps Winzeler lab, 2011).
Screen size: about 5,700 compounds; about 280 (4.9%) were called active. How the calls were made is not given here. A selection follows.

experiment: exo-erythrocytic parasite development inhibition – imaging, Malaria Box, P. yoelii, HepG2-A16-CD81EGFP, dose response (AID 602156); conditions: P. yoelii liver stage in HepG2-A16-CD81EGFP

outcome, inactive:
CC(C)(C)CC(=O)NCCCCNc1ccnc2cc(Cl)ccc12
O=C(Nc1ccc(-c2nc3ccccc3[nH]2)cc1)c1cccc(C(=O)Nc2ccc(-c3nc4ccccc4[nH]3)cc2)n1
O=C(Nc1ccc(-c2nc3ccccc3[nH]2)cc1)c1ccc(-c2cccc([N+](=O)[O-])c2)o1
CCc1ccccc1N(CC(=O)NC1CCCCC1)C(=O)CCC(=O)Nc1ccccn1
Oc1ccc(-c2ccccc2)cc1CNC1CCCCC1
CCOC(=O)c1c(C)[nH]c(C)c1S(=O)(=O)N1CCCC(C(=O)N2CCN(c3cccc(C)c3C)CC2)C1 (configuration not stated)
CC1CN(C(=O)C(Cc2c[nH]c3ccccc23)NC(=O)CCl)CCN1C(=O)Nc1ccccc1 (configuration not stated)
Cc1ccc(C=Cc2ccc3ccccc3[n+]2C)cc1
COc1ccc(-c2c[n+](CC(=O)c3ccccc3)c3n2CCC3)cc1
COc1ccc(OC)c(-c2ccc(O)c(CNCC(C)c3ccccc3)c2)c1 (configuration not stated)
Fc1cc(F)c(C2SCCN2C(=S)Nc2cccc(C(F)(F)F)c2)c(F)c1 (configuration not stated)
COc1cccc2cc(C(=O)Nc3cccc(C(F)(F)F)c3)c(=O)oc12
CC(C)(C)CC(C)(C)Nc1c(-c2ccccc2OC(=O)c2cccc(Br)c2)nc2ccccn12
COc1ccccc1C=CC1=NC(=Cc2ccc(SC)cc2)C(=O)O1
O=C(Cn1cc([N+](=O)[O-])nc1[N+](=O)[O-])N1CCN(c2ccc(F)cc2)CC1
CCOc1ccc(C=C2SC(=Nc3ccccc3)NC2=O)cc1OC
CCOC(=O)C1CCN(C(=O)CN2C(=O)c3ccccc3C2c2c[nH]c3ccccc23)CC1 (configuration not stated)
N#CC(=Cn1cc(Cc2ccc(Cl)cc2Cl)c2ccccc21)c1nn(CCO)c(N)c1C#N
Cc1nnc2sc(SCc3ccc([N+](=O)[O-])cc3)nn2c1=O
CC1CCN(S(=O)(=O)c2ccc(C(=O)NCc3ccco3)cc2)CC1
CCN1CCCC1CNc1ncnc2c1[nH]c1ccc(C)cc12 (configuration not stated)
c1ccc(CCCNc2ccnc3cc4ccccc4cc23)cc1
COCCn1c(SCC(=O)c2ccc(C)cc2C)nnc1-c1ccco1
CCN(CC)CCNc1ncnc2c1[nH]c1ccc(Br)cc12
CC(C)CNC(=O)c1cnc(NCCCN2CCCC2)nc1NCC1CCCCC1
CC[n+]1c(/C=C2\Sc3oc4ccccc4c3N2C)ccc2cc(C)ccc21
c1ccc(Nc2nc(NCC3CCCO3)c3ccccc3n2)cc1 (configuration not stated)
COc1ccccc1N1C(=N)SC(=Cc2ccc(OCc3ccccc3F)cc2)C1=O
CC[N+](CC)=c1scc(-c2ccc([N+](=O)[O-])cc2)s1
COc1cc(C(=O)NCCc2cc3ccccc3[nH]2)ccc1OC1CCN(CC(c2ccccc2)c2ccccc2)CC1
O=C(NCCCCCCCCCCNC(=O)Nc1ccc(C2=NCCCN2)cc1)Nc1ccc(C2=NCCCN2)cc1
COc1ccc(-c2csc3nc(COc4cccc(C)c4)nn23)c(O)c1
CCCCN(C)C(=O)CSc1nc(NCc2ccccc2)c2ccccc2n1
Cc1ccc(N=C2SC(=Cc3c(Cl)cccc3Cl)C(=O)N2c2ccc(C)c(C)c2)cc1C
CCCCCCC(=O)Oc1ccccc1-c1nc2ccccn2c1NC(C)(C)CC(C)(C)C
CN(CCCNc1ccnc2cc(Cl)ccc12)C(=O)c1ccc(Cl)c(Cl)c1
Cc1c(Cl)cccc1NC(=O)C1C(C(=O)O)C2C=CC1C21CC1 (configuration not stated)
CCCCCN(C(=O)c1ccc(Br)cc1)C(CC)c1nc2ccccc2c(=O)n1-c1ccccc1OC (configuration not stated)
CCCCCCN(C(=O)c1ccccc1)C(CC)c1nc2ccccc2c(=O)n1-c1ccccc1OC (configuration not stated)
O=c1c2c(nc3cc(-c4ccc(Cl)cc4)[nH]n13)CCCC2
O=c1c2c(nc3cc(-c4ccc(-c5ccccc5)cc4)[nH]n13)CCCC2
Cc1cccc(OCC(=O)Nc2cccc(NC(=O)COc3cccc(C)c3)n2)c1
CCc1ccc(C(C)=NNc2nc(-c3ccccc3)cc(=O)[nH]2)cc1
Cc1cccc(NS(=O)(=O)c2ccc3[nH]c(=O)ccc3c2)c1C
COc1cc(/C=C(\C#N)c2nc3ccccc3[nH]2)ccc1OCc1ccc(C)cc1
Clc1ccc(Nc2nc(Nc3ccc(Cl)cc3)c3ccccc3n2)cc1
CCc1ccc(-n2c(C(CC)N(CCc3ccccc3)C(=O)c3cc(OC)cc(OC)c3)nc3ccccc3c2=O)cc1 (configuration not stated)
CCCCCCN(C(=O)COCc1ccccc1)C(C)c1nc2ccccc2c(=O)n1-c1cccc(Cl)c1C (configuration not stated)
Cc1ccc2c(c1)c(-c1ccccc1)c(-c1ccccc1)n2CC(O)CN1CCN(Cc2ccccc2)CC1 (configuration not stated)
CC1CC(C)CN(c2ccc([N+](=O)[O-])cc2-c2nn[nH]n2)C1 (configuration not stated)
COc1ccc(C=NNc2nc3ccc(Cl)cc3[nH]2)cc1OC
COc1ccc(C=C2SC(=N)N(c3ccc4c(c3)OCO4)C2=O)cc1OC
COc1ccc(C(OCC(=O)N2CCN(Cc3ccccc3)CC2)c2ccccc2)cn1 (configuration not stated)
O=C(Nc1ccc(C2=NCCN2)c(Cl)c1)c1cccc(C(=O)Nc2ccc(C3=NCCN3)c(Cl)c2)c1
CC1CC(C)CN(S(=O)(=O)c2ccc(C(=O)Nc3ccc(-c4nc5ccccc5o4)cc3)cc2)C1 (configuration not stated)
Cc1ccc2cc3c(N)c4cccc(C)c4nc3nc2c1
CCOc1ccc(Nc2[nH]c(=O)sc2C2=c3cc(Br)ccc3=NC2=O)cc1
Cc1ccc(O)c(NC(=O)c2cnn3c(C(F)(F)F)cc(-c4ccc(F)cc4)nc23)c1
O=C(C=Cc1cccnc1)C12CC3CC(CC(C3)C1)C2
O=C1NN(c2ccccc2)C(=O)C1=C1C(=O)N(Cc2cccc3ccccc23)c2ccccc21
Cc1cc2ncn(N=Cc3cccnc3)c2cc1C
CCOC(=O)c1c(C)n(-c2ccccc2)c2ccc(OC(=O)c3ccccc3NC(=O)CC)cc12
